Screening results as filed in PubChem.
Sampled rows, rich in hits. Any-hit rate of the full collection: about 3.2%.
Bim-Mcl-1 = inhibitors of Bim peptide binding to Mcl-1, primary screen, biochemical, bead-based flow cytometry, multiplex; inhibition, % at 10 µM; Induced myeloid leukemia cell differentiation protein Mcl-1 (Homo sapiens), Q07820; actives 0.1% (n = 190,000); Bim peptide-Mcl-1 binding; in the data active = inhibition above about 40%;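 note: 0% = no compound tracer wells and 100% = peptide blocker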
Target sequence (Q07820 whole entry, looked up): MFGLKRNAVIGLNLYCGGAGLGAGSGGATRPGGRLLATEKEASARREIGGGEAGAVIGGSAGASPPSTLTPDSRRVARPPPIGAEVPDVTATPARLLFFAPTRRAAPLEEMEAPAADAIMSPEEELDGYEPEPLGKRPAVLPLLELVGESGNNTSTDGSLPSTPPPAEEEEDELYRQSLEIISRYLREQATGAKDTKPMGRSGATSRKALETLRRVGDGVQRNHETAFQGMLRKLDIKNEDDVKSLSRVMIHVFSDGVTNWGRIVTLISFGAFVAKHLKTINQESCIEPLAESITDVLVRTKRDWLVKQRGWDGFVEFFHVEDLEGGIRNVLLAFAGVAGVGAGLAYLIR
NCF1 inh = p47phox/p22phox peptide binding inhibitors, primary screen, biochemical, uHTS, NADPH oxidase regulatory subunit | actives 0.53% (n = 220,000) | inhibition, % at 24.7 µM | AID 1274, 2008 | fluorescence polarization, 2 h | Neutrophil cytosol factor 1 (Homo sapiens), P14598;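 active = inhibition above about 30%, limit read from the data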;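 note: 0% = p47phox with labelled peptide and 100% = labelled peptide alone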
Mcl1-Bid inh = Mcl-1/Bid binding inhibitors, primary screen, biochemical, TR-FRET, 1536-well. inhibition, % at 21.7 µM. TR-FRET Mcl-1/Bid-Dy647 peptide binding. actives 0.97% (n = 220,000). Induced myeloid leukemia cell differentiation protein Mcl-1 (Homo sapiens), Q07820;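 active = compounds that cut the binding signal by more than half at the single screening dose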;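 note: His-tagged Mcl-1 with europium anti-His antibody binding Bid BH3 peptide; 0% = Mcl-1 plus peptide wells and 100% = peptide-only wells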
14-3-3 Bad inh = inhibitors of 14-3-3 zeta/Bad binding, primary screen, biochemical, TR-FRET, bovine 14-3-3 zeta. TR-FRET 14-3-3zeta/Dy647-pBad peptide displacement, 1 h. inhibition, % at 21.7 µM. actives 0.71% (n = 220,000). 14-3-3 protein zeta/delta (Bos taurus), P63103;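 active = inhibition above about 70%, limit read from the data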;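 note: 0% = full 14-3-3 plus peptide FRET controls and 100% = background without 14-3-3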
Target sequence (P63103 whole entry, looked up): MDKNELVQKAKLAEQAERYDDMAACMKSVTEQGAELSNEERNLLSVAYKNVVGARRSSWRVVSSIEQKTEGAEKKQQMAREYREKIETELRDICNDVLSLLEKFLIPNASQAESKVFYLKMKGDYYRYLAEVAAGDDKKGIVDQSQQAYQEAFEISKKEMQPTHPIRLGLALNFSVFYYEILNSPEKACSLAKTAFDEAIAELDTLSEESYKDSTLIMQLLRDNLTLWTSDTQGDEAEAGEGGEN
Mcl1 Noxa PPI = Mcl-1/Noxa binding inhibitors, primary screen, biochemical, TR-FRET, 1536-well. Induced myeloid leukemia cell differentiation protein Mcl-1 (Homo sapiens), Q07820. TR-FRET Mcl-1/Noxa peptide binding, 2 h. inhibition, % at 21.7 µM. actives 1.5% (n = 220,000). AID 1022, 2008;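 active = compounds that cut the protein-peptide binding signal by more than 50% relative to plate controls in a single-dose test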;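 note: His-tagged Mcl-1 with rhodamine Noxa BH3 peptide and terbium anti-His antibody; 0% = Mcl-1 plus Noxa peptide wells and 100% = peptide-only wells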
* hit, by the source's call; nt = no result given; [ ] = another dose, or the depositor's remark.

SMILES	Bim-Mcl-1	NCF1 inh	Mcl1-Bid inh	14-3-3 Bad inh	Mcl1 Noxa PPI
COc1ccc(C2C(C#N)=C(N)OC3=C2C(=O)CC(C)(C)C3)cc1OC (centres undefined)	-1.0	2.3	-10.2	-4.4	12.2
COc1ccc(OC)c(-n2c(N)c(C(=O)NCC3CCCO3)c3nc4ccccc4nc32)c1 (centres undefined)	0.0	-2.4	92.9*	-6.0	14.8
COC(=O)c1ccc2c(=O)n(CC3CCCO3)c(SCC(=O)NCCc3ccc(S(N)(=O)=O)cc3)nc2c1 (centres undefined)	-1.0	-2.7	9.7	-3.8	-1.2
CC(=O)Nc1cccc(N=NN2CCCCC2)c1	0.0	-4.3	-2.9	-11.1	16.9
CCCCc1ccc(/C=C2\C(=O)c3ccccc3C(O)=C2C(=O)OCC)cc1	-1.0	57.9*	31.7	-15.5	nt
Cc1c2cc(O)c(=O)cc-2oc2cc(O)c(O)cc12	nt	-256.4	nt	92.8*	nt
COCCn1nnnc1C(c1ccccc1OC)N1CCN(c2ccccc2F)CC1 (centres undefined)	0.0	-2.9	2.2	73.8*	16.9
COc1cc(/C=C(/C#N)C(=O)Nc2ccc(Cl)cc2)ccc1Oc1nc(Cl)ncc1F	nt	-15.2	-26.3	7.9	9.7
Cn1cc(S(=O)(=O)c2ccccc2)n(C)c1=O	2.0	6.7	-13.6	-13.7	14.1
COCCNC(=O)c1cc(S(=O)(=O)N2CCOCC2)ccc1SCc1cccc(OC)c1OC	0.0	4.6	-2.1	6.3	7.2
CC(=O)Nc1ccc(N=Nc2ccc(O)cc2)cc1	-2.0	-1.7	-54.7	-7.2	1.4
Cc1ccc(/C=C/C(=O)NCc2ccccn2)o1	-8.0	-0.4	-74.7	6.1	74.3*
CCN(CC)c1ccc(N2C(=O)/C(=C\c3cccs3)SC2=S)cc1	0.0	-15.2	9.0	91.7*[fluorescence artefact?]	9.3
O=C1N=C(N2CCOCC2)S/C1=C/c1cc2c(cc1[N+](=O)[O-])OCO2	nt	-3.3	-42.8	7.9	13.8
COc1ccc(CCCC(=O)N/N=C\c2cccs2)cc1	-2.0	-2.6	1.2	97.3*	11.6
COc1ccc(C(O)c2nc3ccccc3n2C(C)C)cc1 (centres undefined)	nt	-19.1	3.3	5.8	5.6
CCOc1ccc(Cc2n[nH]c(=S)n2Cc2ccccc2)cc1	-3.0	-11.1	-38.8	-11.8	23.4
Cc1ccccc1NC(=O)OCc1cccnc1Oc1ccc(Cl)cc1	-1.0	2.8	-22.0	-8.2	2.7
Cc1cccc(C)c1NC(=O)N1C(C(=O)O)CSC1C(=O)O (centres undefined)	4.0	66.7*	-1.8	nt	5.6
COc1ccccc1NC(=O)CSc1nnc2ccc(-c3cccnc3)nn12	-1.0	2.1	-60.6	-15.1	11.4
COc1ccc(-c2nn[nH]n2)cc1OC	-1.0	11.0	12.6	36.1	17.6
CCN(CC)S(=O)(=O)c1ccc(Cl)c(NC(=O)COc2ccc3c(C)cc(=O)oc3c2)c1	-1.0	3.8	-6.3	9.7	-14.8
Cc1nc2ccccc2c(=O)n1NC(=O)C1CC1	0.0	-9.4	-20.3	-4.2	9.6
CCCCCCCc1c(O)nc(SCC(=O)O)[nH]c1=O	nt	-0.4	-13.1	3.6	-8.1
COc1ccc(-c2nc(CC(=O)O)cs2)cc1OC	-2.0	2.0	29.6	81.2*	31.5
SMILES	Bim-Mcl-1	NCF1 inh	Mcl1-Bid inh	14-3-3 Bad inh	Mcl1 Noxa PPI
COc1ccc2[nH]c3c(c2c1)CCn1c-3nc2sc(C(=O)Nc3ccccc3)c(C)c2c1=O	0.0	8.5	75.0*	45.3	53.5*
O=C(NC(=S)NCCC1=CCCCC1)c1ccccc1Br	-5.0	-12.0	-53.4	30.0	68.4*
Cn1nc(OCC(=O)O)cc1C(F)(F)F	nt	-0.6	-6.5	-4.3	11.5
CCOC(=O)CSc1ccc2nnc(CCNS(=O)(=O)c3ccccc3)n2n1	-2.0	nt	-0.5	83.4*	0.5
O=C(Nc1ccc(Cl)c(Cl)c1)c1cccc(S(=O)(=O)NCc2cccnc2)c1	0.0	-22.5	17.3	-1.9	28.3
NC(=S)N/N=C/c1ccc(-c2ccc([N+](=O)[O-])cc2)o1	0.0	-5.4	-14.1	-9.2	52.0*
Cc1c(O)cc2c(c1O)C(=O)CC(c1ccc(O)cc1)O2 (centres undefined)	1.0	-33.0	64.9*	37.4	85.7*
CCOc1ccc(C(=O)Nc2ccc(N3CCCC3)cc2)cc1	1.0	-89.5	9.3	84.6*[fluorescence artefact?]	62.9*
CCN=C(Nc1ccc2c(c1)OCO2)SC1CC(=O)N(c2ccc(OC)cc2)C1=O (centres undefined)	0.0	-5.4	-6.0	-5.5	23.5
CCOc1cc(NC(=S)NCC2CCCO2)c(OCC)cc1NC(=O)CC(C)C (centres undefined)	-1.0	-6.9	-61.0	-5.2	3.4
CN1CCN(CCC(=O)Nc2ccccc2Cl)CC1	2.0	0.7	-13.0	-2.4	12.1
CCCNS(=O)(=O)c1ccc(OC)c(Cl)c1Cl	1.0	30.4*	1.0	-2.6	1.9
COc1cc(Sc2ccc(C)cc2)c(OC)cc1N	-1.0	1.8	-60.7	75.9*	45.5
CN(C)CCCNC(=O)/C(=C\C=C\c1ccccc1)NC(=O)c1ccc([N+](=O)[O-])cc1	nt	-11.3	-25.2	-14.5	15.0
CC(=O)Nc1ccc(S(=O)(=O)N[C@@H](C)C(=O)OCc2ccc(Cl)cc2)cc1	-2.0	-17.2	1.0	-6.4	6.8
COc1ccc(N)c2c1C(=O)c1ccccc1C2=O	11.0	-61.9	-91.8	-44.1	31.6
C=C(C)C(=O)Nc1cccc(C2=NOC3(C2)C[C@@H](C(N)=O)N(C(=O)c2cc([N+](=O)[O-])cc([N+](=O)[O-])c2C)C3)c1 (some centres undefined)	nt	0.3	-47.3	34.0	74.2*
CCOCCn1c(=NC(=O)/C=C/c2ccccc2Cl)sc2cc(NC(C)=O)ccc21	-1.0	2.6	61.0*	32.9	31.5
Cc1cc(NC(=O)c2cc3cccc([N+](=O)[O-])c3[nH]2)ccc1F	nt	-36.2	-2.4	-0.8	54.3*
COc1ccc(NS(=O)(=O)c2ccc3c(c2)CCO3)cc1	nt	-82.6	0.2	73.8*	-2.2
Cc1cc(=O)oc2cc(OCC(=O)c3ccc4c(c3)NC(=O)CO4)ccc12	-35.0	37.5*	-70.2	70.6*	-49.6
O=C(NCCO)c1cc2cc(Cl)cc(Cl)c2oc1=O	-8.0	-0.8	-26.9	8.3	14.9
C=CCOc1ccc(Br)cc1CNC(C)(C)C	-1.0	7.2	-6.6	3.6	1.1
Cn1c(=O)c([N+](=O)[O-])c(-n2cnc3ccccc32)c2ccccc21	nt	-0.4	-8.4	0.4	-1.7
CCC(C)C(=O)Nc1nnc(SCC(=O)Nc2ccccc2F)s1 (centres undefined)	0.0	-5.3	-4.3	87.1*	13.9
O=C(CSc1nnc(-c2ccccc2)n1-c1ccccc1)c1cccs1	1.0	35.4*	-33.9	0.9	-4.8
